From PubChem
Hits are enriched below; roughly 2.3% of the tested compounds scored in any of these assays.
Tau fibril ThT: tau fibrillization inhibition (ThT binding); Potency, µM (titrated, usually from 57.4 µM), without a hit: at the highest dose activity, negative = inhibition, actives largely listed as inhibitors; recombinant tau K18 P301L, heparin-induced fibrillization, ThT fluorescence; 2.1% of 270,000 active; P10636; further: potency means the concentration at half of the fitted maximal effect; nearly all actives have a fitted effect of over 55% in size
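Recombinant human tau K18 fragment […] carrying P301L, 15 uM unlabeled plus 0.24 uM Alexa 594-labeled, was fibrillized with 20 uM heparin in 100 mM sodium acetate pH 7 for 6 hr at 37 C; 30 uM ThT fluorescence read after 1 hr.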
Tau fibril FP: blocks human tau fibril formation measured by polarization. P10636. K18 P301L tau heparin fibrillization, Alexa594 FP, 6 h. Potency, µM (highest dose often 57.7 µM), inactives show top-dose activity, negative = inhibition, most hits filed as inhibitors. 0.39% of 280,000 active; further: potency means the concentration at half of the fitted maximal effect; nearly all actives have a fitted effect of over 55% in size
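Recombinant K18 P301L […], labeled with Alexa 594 at 0.24 uM over 15 uM unlabeled; heparin inducer 20 uM final; 37 C, 6 hr; FP endpoint.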
FBPA coupling cs: counter-screen for Giardia aldolase inhibitors: coupling enzyme system. coupling enzyme system counterscreen, AmpLite Red fluorescence. activity change, negative = inhibition, % at 58.2 µM, hits read low. 0.67% of 290,000 active. AID 2472; in the data active means activity change below about -30%
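Compounds tested against the coupling enzymes alone at 57.5 uM final; readout was AmpLite Red fluorescence (525/598 nm) after 20 min at RT.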
Tau fluor counter: counter-screen for tau fibril formation inhibitors; tau K18 P301L (four-repeat tau fragment) Alexa594 fluorescence, heparin fibrillization; Potency, µM (doses to about 57.7 µM), inactives show top-dose activity change, negative = decrease; 0.93% of 280,000 active; further: potency means the concentration at half of the fitted maximal effect; nearly all actives have a fitted effect of over 55% in size
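Human K18 P301L tau (15 uM unlabeled plus 0.24 uM Alexa 594-labeled, final) in 100 mM sodium acetate pH 7 was mixed with compound and 20 uM heparin and incubated 6 hr at 37 C.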
USP1-UAF1 inh: USP1/UAF1 (human) deubiquitinase inhibition; O94782; recombinant USP1/UAF1, Ub-Rhodamine cleavage fluorescence; Potency, µM (titrated, usually from 57.1 µM), for the others: top-dose activity change, negative = inhibition, hits mostly inhibitors; 0.23% of 390,000 active; further: potency means the concentration at half of the fitted maximal effect; nearly all actives have a fitted effect of over 60% in size
Target sequence (O94782 whole entry, looked up): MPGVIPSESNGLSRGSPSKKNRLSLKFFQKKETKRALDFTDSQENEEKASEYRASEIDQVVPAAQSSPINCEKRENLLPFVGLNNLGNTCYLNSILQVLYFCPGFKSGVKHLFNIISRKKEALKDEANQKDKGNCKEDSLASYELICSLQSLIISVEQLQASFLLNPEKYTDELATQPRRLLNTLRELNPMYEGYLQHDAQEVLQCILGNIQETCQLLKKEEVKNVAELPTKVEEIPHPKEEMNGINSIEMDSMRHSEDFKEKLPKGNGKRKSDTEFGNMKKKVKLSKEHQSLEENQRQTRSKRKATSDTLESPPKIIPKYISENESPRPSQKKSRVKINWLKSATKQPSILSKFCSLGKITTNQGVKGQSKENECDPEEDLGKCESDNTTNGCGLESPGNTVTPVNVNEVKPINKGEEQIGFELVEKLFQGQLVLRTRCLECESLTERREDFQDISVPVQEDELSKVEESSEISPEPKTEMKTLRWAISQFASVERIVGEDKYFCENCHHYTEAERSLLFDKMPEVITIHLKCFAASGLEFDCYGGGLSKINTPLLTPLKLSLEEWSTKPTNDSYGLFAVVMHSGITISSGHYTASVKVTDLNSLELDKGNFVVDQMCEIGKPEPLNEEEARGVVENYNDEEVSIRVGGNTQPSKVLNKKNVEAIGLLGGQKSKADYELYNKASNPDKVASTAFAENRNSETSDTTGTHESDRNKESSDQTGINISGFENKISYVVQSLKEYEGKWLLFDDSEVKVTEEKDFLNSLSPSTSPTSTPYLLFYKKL
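USP1/UAF1 complex at 1 nM was preincubated with compound for 15 min at room temperature, then Ub-Rho substrate (150nM final) was added. Fluorescence (480/540 nm) was read kinetically, 6 reads every 60 seconds.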
* = called active by the depositor; ? = inconclusive; . = no result given; ! = not active in a repeat; [ ] = another dose, or the depositor's remark. Unless noted, the call rests on the fitted dose curve; in most records, active means well fitted curve in the direction sought with a large enough effect; inconclusive means small, poorly fitted or top-dose-only effect, or another doubt; inactive means no such curve, though single readings can be large; an effect the other way counts as inactive or inconclusive. On the % scale 0 is the no-effect control and ±100 the full control effect.

SMILES | Tau fibril ThT | Tau fibril FP | FBPA coupling cs | Tau fluor counter | USP1-UAF1 inh
O=C(/C(=C/c1ccc(Cl)cc1)c1nc2ccccc2[nH]1)c1cccs1 | 16µM* | ? | -1 | -29% | -20%
Cc1ccc(C(=O)NCC(=O)Nc2ccccc2C)o1 | . | . | . | . | -26%
Cc1c(Br)c(=O)oc2c(Br)c(O)ccc12 | -6% | 2% | 1 | -2% | -4%
Cn1c(N=Nc2ccccc2)nc2ccccc21 | 5% | 1% | -26 | 2% | -24%
COc1cc2ncnc(Nc3ccc(F)c(Cl)c3)c2cc1OCCCN1CCOCC1 | ? | 40µM* | -1 | ? | .
COC(=O)CCC(=O)OC1(C)C(=O)C2=CN(CCN3CCOCC3)C(c3ccc(OC)cc3)=CC2=C(Br)C1=O (configuration not stated) | 7.1µM*! | ? | -37*! | -2%[11.6 µM] | .
Cc1ccc2nc(COc3cccc(NC(=O)COc4ccccc4F)c3)cc(=O)n2c1 | -11% | -10% | . | -18% | -10%
O=C1N=c2ccccc2=C1c1sc(Nc2ccc(O)cc2)nc1O | 2.2µM* | 5% | -1 | 14µM*[quencher] | -18%
CCc1n[nH]c(=S)n1/N=C/c1cc(OC)cc([N+](=O)[O-])c1O | 5µM* | -16% | -1 | -28% | 2%
CCOc1ccc(Br)cc1C1C(C(=O)Nc2ccccc2OC)=C(C)Nc2nnnn21 (configuration not stated) | -3% | -11% | . | -3% | -24%
COc1ccccc1/C=c1\sc2nc(-c3ccco3)nn2c1=O | ? | -7% | 4 | 0% | -12%
Cc1[nH]nc2c1C(c1ccsc1C)C(C#N)=C(N)O2 (configuration not stated) | ? | 1% | -7 | -13% | -4%
CCC(C)NC(=O)c1[nH]c2cc(OC)ccc2c1Sc1ccc(C)cc1 (configuration not stated) | -11% | 2% | . | -16% | -14%
COc1ccc(Nc2nc(N)nc(CSC(=S)N3CCCCC3C)n2)cc1 (configuration not stated) | ? | 10% | -4 | 10µM*[quencher] | -13%
COc1cccc2c1C(=O)c1c(O)c3c(c(O)c1C2=O)C[C@@](O)(C(=O)CO)C[C@@H]3O[C@H]1C[C@H](N)[C@H](O)[C@H](C)O1 | 3.2µM* | 25µM* | -40* | -6% | 32µM*
COc1ccc(N(C)S(=O)(=O)c2ccc3c(c2)n(C)c(=O)c(=O)n3C)cc1 | -5% | -3% | . | -10% | ?
Nc1c(SCCC(=O)O)ccc2c1C(=O)c1ccccc1C2=O | . | . | 7 | . | ?
Cc1ccc(NC(=S)N=Nc2c(O)[nH]c3ccccc23)cc1 | ? | ? | 3 | ? | -12%
Cc1cc(/C=C2\SC(=S)NC2=O)c(C)n1-c1ccccc1 | 7.1µM* | ? | -1 | ? | -18%
O=[N+]([O-])c1ccc(N2N=C(c3ccco3)CC2c2ccccc2)cc1 (configuration not stated) | 8.9µM* | ? | -6 | ? | ?
Cc1ccc(C(=O)c2no[n+]([O-])c2C(=O)c2ccc(C)cc2)cc1 | 14µM* | ? | 0 | -29% | -22%
CCNc1ccc2noc3c2c1C(=O)c1ccccc1-3 | 7.9µM* | 28µM* | -5 | ? | ?
CCN(CC)c1ccc(NC(=S)NC(=O)c2cccs2)cc1 | 6.3µM* | 19% | 1 | 13µM*[quencher] | -17%
COc1ccccc1CNC(=O)C1CCN(S(=O)(=O)c2cn(C)cn2)CC1 | 5% | -2% | . | 0% | -11%
CC[N+]1=C(C)C(C)(C)c2cc(C)ccc21 | 3.5µM* | ? | 4 | 0.71µM*[fluorescent] | ?
SMILES | Tau fibril ThT | Tau fibril FP | FBPA coupling cs | Tau fluor counter | USP1-UAF1 inh
CC(=O)Nc1ccc(N2CCOCC2)c(S(=O)(=O)Nc2ccccc2Cl)c1 | . | . | . | . | -26%
Cc1cc(NS(=O)(=O)c2ccc3nc(-c4ccccc4)[nH]c3c2)ccc1Br | ? | 7.9µM* | . | ? | -19%
COC(=O)c1ccc(Nc2cc(C)nc(-c3ccccc3O)n2)cc1 | 1% | ? | 0 | ? | -7%
COc1cccc(NS(=O)(=O)c2ccc3[nH]cc(C(=O)NC4CCCCC4)c(=O)c3c2)c1 | ? | 7.1µM* | . | 3.5µM*[quencher] | -22%
Cc1cc(NC(=O)c2sc(Nc3cccc(C(F)(F)F)c3)nc2N)no1 | 11µM* | ? | 0 | 18µM*[quencher] | -5%
C1CCc2nc3c(nc2C1)CCCC3 | -5% | -4% | 3 | -12% | -8%
CC(C)(C)c1ccc(/C=N/NC(=O)Cc2c[nH]c3ccccc23)cc1 | ? | -14% | 1 | 14µM*[quencher] | -24%
Cc1ccc(C(O)C2=CCCC2=O)cc1 (configuration not stated) | -4% | 11% | 5 | 0% | .
Cc1ccc(CC#N)c(-c2c(CC#N)ccc(C)c2C)c1C | . | . | . | . | -24%
CCN(CC)c1ccc2c(-c3ccc(S(=O)(=O)O)cc3S(=O)(=O)[O-])c3ccc(=[N+](CC)CC)cc-3oc2c1 | . | . | 85 | . | 32µM*
Nc1ccc2c(c1)OCCOCCOCCOCCOCCO2 | ? | -13% | -49* | -15% | ?
CCOC(=O)c1ccc(NS(=O)(=O)c2ccc3[nH]c4c(c3c2)CCCCC4)cc1 | -7% | ? | . | 6.3µM*[quencher] | -29%
COc1ccc(NC(=O)CN2c3cccc4cccc(c34)S2(=O)=O)cc1 | -13% | 14% | -31* | -25% | -24%
Cc1ccc(NS(=O)(=O)c2ccc3nc(-c4ccccc4)[nH]c3c2)c(Cl)c1 | 12% | 14µM* | . | ? | -26%
Cc1cc(/C=C\c2nc(O)c([N+](=O)[O-])c(=O)[nH]2)c(C)n1-c1ccccc1 | ? | 3% | -3 | -9% | -25%
COc1cc(Nc2nn(-c3ccc(OC(F)(F)F)cc3)nc2C(C)=O)cc(OC)c1 | -8% | 3% | . | -5% | 3%
Cc1ccc(C(=O)N2CC(C)OC(C)C2)cc1S(=O)(=O)N1CCCCC1 (configuration not stated) | . | . | . | . | -22%
CC(CNC(=O)c1nnc(Cc2ccc(F)cc2)o1)c1ccccc1 (configuration not stated) | ? | 14% | . | -6% | -13%
O=C(/C(=C\c1ccccc1)c1nc2ccccc2[nH]1)c1ccc(Cl)cc1 | 22µM* | ? | 4 | -24% | -15%
COc1ccc(NC(=O)Cn2c3ncccc3c(=O)n2-c2ccc(C)c(C)c2)c(OC)c1 | -4% | -14% | . | -13% | -17%
Oc1ccc(/C=N/N2CCCCC2)c(O)c1O | . | . | -53* | . | ?
CN(C)c1ccc(C=Nc2ccc(N(C)C)cc2)cc1 | 11µM* | 28µM* | -29 | ? | ?
